{
  "source": "PubChem BioAssay (EPA / NIEHS)",
  "key": {"[1]": {"molecular_target": "Estrogen receptor (Homo sapiens) (UniProt P03372)", "sequence (P03372 whole entry, looked up)": "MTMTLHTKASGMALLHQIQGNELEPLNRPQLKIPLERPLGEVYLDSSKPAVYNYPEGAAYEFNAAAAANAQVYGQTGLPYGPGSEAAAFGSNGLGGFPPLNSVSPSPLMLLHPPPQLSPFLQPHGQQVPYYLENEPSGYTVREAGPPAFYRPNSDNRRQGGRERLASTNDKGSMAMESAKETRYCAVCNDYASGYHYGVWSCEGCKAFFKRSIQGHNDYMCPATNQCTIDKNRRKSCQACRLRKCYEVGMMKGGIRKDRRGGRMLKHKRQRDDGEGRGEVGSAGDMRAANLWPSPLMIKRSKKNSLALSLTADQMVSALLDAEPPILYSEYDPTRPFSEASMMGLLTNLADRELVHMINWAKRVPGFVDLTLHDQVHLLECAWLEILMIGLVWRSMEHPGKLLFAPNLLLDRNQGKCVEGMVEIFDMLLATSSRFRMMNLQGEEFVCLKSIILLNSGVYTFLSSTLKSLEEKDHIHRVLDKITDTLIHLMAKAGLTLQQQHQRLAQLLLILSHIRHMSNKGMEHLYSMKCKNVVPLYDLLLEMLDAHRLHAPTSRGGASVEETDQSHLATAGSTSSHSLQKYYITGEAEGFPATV", "experiment": "CCTE_Deisenroth_AIME_384WELL_LUC_Active: CCTE's 384-well Estrogen Receptor Transactivation Assay with AIME metabolic competence (ERTA luciferase; metabolism positive), Deisenroth Lab (AID 2284030; active = hit-call score of the fitted dose curve at least 0.9, where 1 is the maximum)", "how_it_was_run": "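In this metabolism-positive format, a 2-hour exposure to alginate-immobilized rat S9 precedes a 24 hour luciferase transactivation readout in VM7Luc4E2 cells. Dosing spans 10 concentrations from 0.002 to 200 uM.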"}, "[2]": {"molecular_target": "Estrogen receptor (Homo sapiens) (UniProt P03372)", "experiment": "CCTE_Deisenroth_AIME_384WELL_LUC_Inactive: CCTE's 384-well Estrogen Receptor Transactivation Assay without AIME metabolic competence (ERTA luciferase; metabolism negative), Deisenroth Lab (AID 2284038; active = hit-call score of the fitted dose curve at least 0.9, where 1 is the maximum;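 note: hits raise estrogen receptor luciferase signal so potencies reflect agonists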)", "how_it_was_run": "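VM7Luc4E2 ER transactivation, luciferase bioluminescence after 24 h, using medium pre-incubated 2 h with S9-free alginate microspheres. Concentrations 0.002–200 uM; gain of signal fitted relative to 17beta-estradiol.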"}, "[3]": {"experiment": "CCTE_Deisenroth_AIME_384WELL_CTox_Active: Cytotoxicity Assessment (CTOX) in CCTE's 384-well Estrogen Receptor Transactivation Assay with AIME metabolic competence (metabolism positive), Deisenroth Lab (AID 2284037; active = hit-call score of the fitted dose curve at least 0.9, where 1 is the maximum;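 note: chemicals first conditioned 2 h by alginate-bound induced rat liver S9 before cells; activity means signal loss indicating cell death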)", "how_it_was_run": "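Chemicals pre-incubated 2 hours with alginate-immobilised phenobarbital/beta-naphthoflavone-induced male Sprague Dawley rat liver S9, then conditioned medium applied 24 hour to VM7Luc4E2 cells. Viability by fluorogenic protease substrate; 10-point series 0.002 - 200 uM.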"}, "[4]": {"experiment": "CCTE_Harrill_HTTr_Viability_MCF7: CCTE's 6-hour Cell Viability Assessment for the High-Throughput Transcriptomics (HTTr) Platform, in MCF-7 cells cultured in DMEM + 10% fetal bovine serum, Harrill Lab (AID 2284010)", "how_it_was_run": "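Propidium iodide exclusion, imaged by high-content analysis, gauged viability after a six-hour exposure across eight concentrations. Cells were MCF-7 grown in DMEM with 10% fetal bovine serum; fits run in both directions against DMSO.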"}, "[5]": {"experiment": "CCTE_Harrill_HTTr_Apoptosis_MCF7: CCTE's 6-hour Apoptosis Assessment for the High-Throughput Transcriptomics (HTTr) Platform, in MCF-7 cells cultured in DMEM + 10% fetal bovine serum, Harrill Lab (AID 2284011)", "how_it_was_run": "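Cells are dosed with test chemicals at eight concentrations and imaged 6 hours later for caspase-3/7 activity using a green fluorogenic detection reagent. Activity is fitted in both directions against DMSO controls.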"}},
  "note": "Inconclusive results are not listed. The source made the active and inactive calls. Rule for the calls, unless noted: active = hit-call score of the fitted dose curve at least 0.9, where 1 is the maximum; inactive = score below 0.9.",
  "data": [
    {"smiles": "N#Cc1cccnc1", "values": [
      {"measurement": "outcome", "setting": "[1]", "result": "inactive"},
      {"measurement": "outcome", "setting": "[2]", "result": "inactive"}
    ]},
    {"smiles": "Oc1cc(Cl)c(Cl)cc1Cl", "values": [
      {"measurement": "AC50", "setting": "[3]", "result": "100 µM (active)"}
    ]},
    {"smiles": "CCCCCCCCCCCCc1cccc(S(=O)(=O)O)c1", "values": [
      {"measurement": "outcome", "setting": "[3]", "result": "inactive"}
    ]},
    {"smiles": "CCOP(=S)(OCC)OP(=S)(OCC)OCC", "values": [
      {"measurement": "outcome", "setting": "[4]", "result": "inactive"},
      {"measurement": "outcome", "setting": "[5]", "result": "inactive"}
    ]},
    {"smiles": "COC(=O)c1cc(Oc2ccc(Cl)cc2Cl)ccc1[N+](=O)[O-]", "values": [
      {"measurement": "outcome", "setting": "[4]", "result": "inactive"},
      {"measurement": "outcome", "setting": "[5]", "result": "inactive"}
    ]},
    {"smiles": "C1CCC(C2CCCCC2)CC1", "values": [
      {"measurement": "outcome", "setting": "[4]", "result": "inactive"},
      {"measurement": "outcome", "setting": "[5]", "result": "inactive"}
    ]},
    {"smiles": "C[CH2][Hg][S]c1ccccc1C(=O)O", "values": [
      {"measurement": "AC50", "setting": "[4]", "result": "49.1 µM (active)"},
      {"measurement": "outcome", "setting": "[5]", "result": "inactive"}
    ]},
    {"smiles": "C=CCc1ccccc1O", "values": [
      {"measurement": "outcome", "setting": "[4]", "result": "inactive"},
      {"measurement": "outcome", "setting": "[5]", "result": "inactive"}
    ]},
    {"smiles": "O=C(O)COc1cc(Cl)c(Cl)cc1Cl", "values": [
      {"measurement": "outcome", "setting": "[4]", "result": "inactive"},
      {"measurement": "outcome", "setting": "[5]", "result": "inactive"}
    ]},
    {"smiles": "CCOC(=O)c1ccccc1S(=O)(=O)NC(=O)Nc1nc(Cl)cc(OC)n1", "values": [
      {"measurement": "outcome", "setting": "[4]", "result": "inactive"},
      {"measurement": "outcome", "setting": "[5]", "result": "inactive"}
    ]},
    {"smiles": "CN(C1CCCCC1)C1CCCCC1", "values": [
      {"measurement": "outcome", "setting": "[4]", "result": "inactive"},
      {"measurement": "outcome", "setting": "[5]", "result": "inactive"}
    ]},
    {"smiles": "COCC(=O)N(c1c(C)cccc1C)[C@H](C)C(=O)OC", "values": [
      {"measurement": "outcome", "setting": "[4]", "result": "inactive"},
      {"measurement": "outcome", "setting": "[5]", "result": "inactive"}
    ]},
    {"smiles": "CCN(N=O)C(N)=O", "values": [
      {"measurement": "outcome", "setting": "[4]", "result": "inactive"},
      {"measurement": "outcome", "setting": "[5]", "result": "inactive"}
    ]},
    {"smiles": "CCCCCCCCCCCCCCC(Br)C(=O)O", "note": "(stereo not given)", "values": [
      {"measurement": "outcome", "setting": "[4]", "result": "inactive"},
      {"measurement": "outcome", "setting": "[5]", "result": "inactive"}
    ]},
    {"smiles": "C#C[C@]1(O)CC[C@H]2[C@@H]3CCC4=CC(=O)CC[C@]4(C)[C@H]3CC[C@@]21C", "values": [
      {"measurement": "outcome", "setting": "[4]", "result": "inactive"},
      {"measurement": "outcome", "setting": "[5]", "result": "inactive"}
    ]},
    {"smiles": "O=C1C=CC(=O)c2ccccc21", "values": [
      {"measurement": "AC50", "setting": "[4]", "result": "69.1 µM (active)"},
      {"measurement": "AC50", "setting": "[5]", "result": "60.4 µM (active)"}
    ]},
    {"smiles": "O=NN1CCOCC1", "values": [
      {"measurement": "outcome", "setting": "[4]", "result": "inactive"},
      {"measurement": "outcome", "setting": "[5]", "result": "inactive"}
    ]},
    {"smiles": "C1CN2CCN1CC2", "values": [
      {"measurement": "outcome", "setting": "[4]", "result": "inactive"},
      {"measurement": "outcome", "setting": "[5]", "result": "inactive"}
    ]},
    {"smiles": "CC1CC(=O)O1", "note": "(stereo not given)", "values": [
      {"measurement": "outcome", "setting": "[4]", "result": "inactive"},
      {"measurement": "outcome", "setting": "[5]", "result": "inactive"}
    ]},
    {"smiles": "C[C@]12CC[C@@H](O)C[C@@H]1CC[C@@H]1[C@@H]2CC[C@]2(C)C(=O)CC[C@@H]12", "values": [
      {"measurement": "outcome", "setting": "[4]", "result": "inactive"},
      {"measurement": "outcome", "setting": "[5]", "result": "inactive"}
    ]},
    {"smiles": "CN(N=O)C(N)=O", "values": [
      {"measurement": "outcome", "setting": "[4]", "result": "inactive"},
      {"measurement": "outcome", "setting": "[5]", "result": "inactive"}
    ]}
  ]
}
